Measurements published in PubChem BioAssay (NCI).
This is part of a sample that, as a whole, favours compounds with a hit. Of some 83,000 tested, about 20% had one in any assay.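 The endpoint reported here, percent growth, reads 100 for growth as untreated, 0 for no net growth and -100 for all cells dead.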 Values without a mark were called inactive. Activity calls are given as the source filed them. Rule for the calls: active = growth percent below 10; inactive = the rest.

Columns and labels:
Assay in all cases: NCI-60 one-dose screen, 48 h (100 = growth as untreated, 0 = no growth, -100 = all killed)
DU-145 prostate = details: 10 µM unless noted
K-562 leukemia = details: 10 µM unless noted
MALME-3M melanoma = details: 10 µM unless noted
MDA-MB-231 breast = details: 10 µM unless noted
RXF 393 renal = details: 10 µM unless noted
SF-268 CNS = details: 10 µM unless noted
SF-295 CNS = details: 10 µM unless noted
SF-539 CNS = details: 10 µM unless noted
UACC-257 melanoma = details: 10 µM
M14 melanoma = details: 10 µM unless noted
HCT-15 colon = details: 10 µM unless noted
HT29 colon = details: 10 µM unless noted
SNB-75 CNS = details: 10 µM unless noted
SNB-19 CNS = details: 10 µM unless noted
U251 CNS = details: 10 µM unless noted
PC-3 prostate = details: 10 µM unless noted
SK-MEL-5 melanoma = details: 10 µM unless noted
UACC-62 melanoma = details: 10 µM unless noted
LOX IMVI melanoma = details: 10 µM unless noted
SK-MEL-28 melanoma = details: 10 µM unless noted

| SMILES | growth (DU-145 prostate) [%] | growth (K-562 leukemia) | growth (MALME-3M melanoma) | growth (MDA-MB-231 breast) | growth (RXF 393 renal) | growth (SF-268 CNS) [%] | growth (SF-295 CNS) | growth (SF-539 CNS) | growth (UACC-257 melanoma) | growth (M14 melanoma) | growth (HCT-15 colon) | growth (HT29 colon) | growth (SNB-75 CNS) | growth (SNB-19 CNS) | growth (U251 CNS) | growth (PC-3 prostate) | growth (SK-MEL-5 melanoma) | growth (UACC-62 melanoma) | growth (LOX IMVI melanoma) | growth (SK-MEL-28 melanoma) |
| --- | --- | --- | --- | --- | --- | --- | --- | --- | --- | --- | --- | --- | --- | --- | --- | --- | --- | --- | --- | --- |
| COc1ccc(/C=N/Nc2nc(Nc3ccccc3)nc(Nc3ccc(S(N)(=O)=O)cc3)n2)cc1 | 65.3 | 49.4% | 81.3% | 67.2% | 22.9% | 90.9 | 70.4% | 48% | 96.4% | 74.9% | 68.2% | 55.3% | 81.9% | 86.3% | 66.8% | 75.8% | 74.6% | 87% | 52.5% | 78.5% |
| O=C(Cn1cc(CN2C(=O)c3ccc([N+](=O)[O-])cc3C2=O)nn1)Nc1ccccc1Br | 113 | 98.5% | 99.5% | 103% | 119% | 106 | 108% | 107% | 106% | 101% | 102% | 112% | 87.5% | 102% | 109% | 102% | 104% | 90.7% | 116% | 108% |
| COc1ccccc1/C=C/C(=O)c1nnn(-c2ccc(C(=O)O)cc2)c1C | 80.4 | 73.7% | 86.8% | 98.7% | 86.6% | 87.5 | 100% | 91.4% | 81.5% | 77.8% | 71.6% | 106% | 89.1% | 87.9% | 86.4% | 93.2% | 95.7% | 79.7% | 66.1% | 97.3% |
| COc1ccc(CCN2C(=O)CSC2=S)cc1OC | 18.9 | 64.8% | 95.6% | 80.4% | 59.2% | 100 | 102% | 93.9% | 96.4% | 94.3% | 84% | 109% | 112% | 99.9% | 99.5% | 91.2% | 85.2% | 97% | 56.6% | 102% |
| COc1cc2oc(-c3cccc(NC(=O)c4cc(NC(=O)[C@H](C)NC(=O)OC(C)(C)C)ccc4C)c3)cc(=O)c2c(OC)c1OC | 62.2 | 47.4% | 92.5% | 65.1% | 67.7% | 79.4 | 65.5% | 79.4% | 118% | 97.9% | 50.8% | 75.5% | 102% | 65.4% | 53.5% | 68.8% | 63.2% | 75.4% | 53.8% | 87% |
| CNC(=O)c1c(NC(=O)c2ccc(F)cc2F)sc2c1CCC(=O)C2 | 66.4 | 12.7% | -9.54% (active) | -16.6% (active) | -28.9% (active) | 20.3 | -3.76% (active) | -28.6% (active) | -2.26% (active) | 19.3% | -2.45% (active) | 12.8% | 4.82% (active) | 19.1% | 12.6% | 11.7% | -64.9% (active) | -25.5% (active) | 14.5% | 30.2% |
| CCC(CC)n1c(=O)c(SC2=NC3C(NN2)N(CC)C(=O)N3CC)c(C(=O)O)c2ccccc21 (stereo not given) | 16.2 | 11.1% | 68.1% | 19.1% | 13.4% | 52.4 | 22.3% | 3.93% (active) | 59.9% | 16% | 14.2% | 2.44% (active) | 39.6% | 35.2% | 14.8% | 23.9% | 6.37% (active) | 22.5% | 23% | 65.4% |
| CC1COc2c(N3CCN(C)CC3)c(F)cc3c(=O)c(C(=O)N/N=C/c4cc[nH]c4)cn1c23 (stereo not given) | 42 | -27.8% (active) | -3.02% (active) | 44.4% | 16% | 59.1 | 70.3% | 38.5% | -74.5% (active) | -79.8% (active) | 47.1% | 14.6% | 74.4% | 9.01% (active) | -41.6% (active) | 27.9% | 25.3% | 76% | -88.5% (active) | 57.3% |
| NC(=O)c1c(NC(=O)c2cccc(OC(F)(F)F)c2)sc2c1CCC(=O)C2 | 107 | 13.5% | 81.3% | 63.3% | 36.4% | 55.7 | 46.1% | 25.7% | 81.8% | 37.6% | 19.2% | 40.3% | 43.6% | 43.1% | 28.7% | 21.3% | 95.4% | 60.7% | 28.5% | 82.6% |
| O=C(/C=C/Nc1ccc(S(=O)(=O)O)cc1)c1ccc(F)cc1 | 103 | 106% | 105% | 106% | 99.9% | 102 | 98.7% | 94% | 101% | 96% | 96.4% | 103% | 92.4% | 93.4% | 98% | 96.1% | 99.2% | 93.5% | 95.9% | 101% |
| C=C(C)C(=O)O[C@H]1C[C@@]2(C)OC(=CC2=O)[C@H](C)[C@H](O)[C@H]2OC(=O)C(=C)[C@@H]21 | 73.2 | 20.4% | 48.3% | 76.6% | 22.2% | 79.8 | 93.8% | 74.7% | 67% | 71.7% | 32.6% | 95.6% | 77.2% | 106% | 86.6% | 79.7% | 88.2% | 52.3% | 57.7% | 61.7% |
| COc1ccc(NC(=O)[C@H](C)NC(=O)OC(C)(C)C)cc1C(=O)Nc1cccc(-c2cc(=O)c3c(OC)c(OC)c(OC)cc3o2)c1 | 23 | 10.6% | -13.2% (active) | -46.4% (active) | -84.4% (active) | 34.9 | -11.4% (active) | -38.1% (active) | -74.4% (active) | -52.3% (active) | 3.87% (active) | -10.5% (active) | -18.3% (active) | 16.9% | -34.1% (active) | -36.9% (active) | -91.1% (active) | -40.8% (active) | -73.7% (active) | 0.755% (active) |
| Cc1ccccc1NC1CC(=O)N(c2ccc(Cl)cc2Cl)C1=O (stereo not given) | 103 | 107% | 98.9% | 104% | 112% | 99.4 | 102% | 93.1% | 98.5% | 102% | 101% | 104% | 90.9% | 95.6% | 99.5% | 97.2% | 94.4% | 99.8% | 94.4% | 105% |
| Cc1ccc(/C=C/CC(=O)Nc2ccc(C(=O)Nc3ccc(F)cc3N)nc2)cn1 | 34.9 | 20.4% | 23.9% | 54.7% | 37.2% | 45.2 | 49.1% | 40.8% | 32.9% | 35.5% | 52.3% | 15.9% | 36.7% | 60% | 44.9% | 42.9% | 20.9% | 21.8% | 24.3% | 25.3% |
| Clc1ccc(-c2csc(Nc3cccc(Nc4csc(-c5ccc(Cl)cc5)n4)c3)n2)cc1 | 86.2 | 67.1% | 98% | 64.2% | 94.4% | 79.3 | 90% | 82.8% | 102% | 74.7% | 56.5% | 88.1% | 96.8% | 85.5% | 85.4% | 74.1% | 96.2% | 76% | 63.8% | 92.7% |
